Compound activity: PubChem, National Center for Advancing Translational Sciences (NCATS)
KB-V1 cytotox: KB-V1 MDR subline cytotoxicity; KB-V1 MDR cells viability, CellTiter-Glo, 72 h; Potency, µM (doses to about 46.1 µM), hits mostly cytotoxic; 400,000 tested, 3.4% active; AID 1347076; note: nearly all actives have a fitted effect of over 60% in size
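Cytotoxicity toward P-gp-expressing KB-V1 cells was determined as loss of CellTiter-Glo luminescence after 72 h at 37 degrees C. Compounds were tested in quantitative HTS format across a concentration range, with curves fitted to normalized data.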
HT1080-NT tox: kills 2HG-producing HT-1080-NT fibrosarcoma cells; HT-1080-NT fibrosarcoma viability, CellTiter-Glo ATP luminescence, 48 h; Potency, µM (highest dose often 46.1 µM), for inactives: at the highest dose activity, negative = less viability, usual class: cytotoxic; 360,000 tested, 1.6% active; AID 686970;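 note: NT is the 2HG producing partner of a matched IDH1 knockdown line; 0% = DMSO-treated cells and -100% = media-only wells without cells; nearly all actives have a fitted effect of over 55% in size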
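Compounds were tested in concentration-response format on HT-1080-NT cells for 48 hours at 37 degrees C. Cell viability came from CellTiter-Glo luminescence; curves were classified by r2, response magnitude and activity.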
KB-3-1 cytotox: kills parental KB-3-1 adenocarcinoma cells | KB-3-1 viability, CellTiter-Glo ATP luminescence, 72 h | Potency, µM (series often up to 46.1 µM), most hits filed as cytotoxic | 400,000 tested, 1.4% active; note: nearly all actives have a fitted effect of over 60% in size
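Here the drug-naive KB-3-1 line serves as comparator for MDR sub-line selectivity; cells received compound titrations, 72 h at 37 °C, then CellTiter-Glo readout.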
HT1080 IDH1KD tx: HT-1080 IDH1 knockdown cell toxicity (counter line); HT-1080 IDH1 knockdown viability, ATP luminescence, 48 h; Potency, µM (doses to about 46.1 µM), for inactives: at the highest dose activity, negative = toxicity, actives largely listed as cytotoxic; 360,000 tested, 2% active; AID 686971;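 note: 0% = DMSO wells and -100% = cell-free medium wells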
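After a 2 h attachment period, IDH1KD HT-1080 cells took pin-transferred compound for 48 h at 37 °C; ATP-based luminescence after 10 min room-temperature reagent incubation reported viability.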
TDP1 cell CPT: DT40-hTDP1 cell growth loss with CPT; chicken DT40 Tdp1-/-;hTDP1 cells + 20 nM CPT, ATP luminescence, 48 h; Potency, µM (top dose mostly 46.2 µM), without a hit: top-dose activity change, negative = growth inhibition, actives largely listed as inhibitors; 420,000 tested, 12% active; note: nearly all actives have a fitted effect of over 55% in size
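Chicken DT40 Tdp1-/- cells complemented with human TDP1, 400 cells/well, exposed to compounds plus 20 nM camptothecin for at least 48 h at 37 C; viability read as ATP content by CellTiter-Glo luminescence.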
DT40 TDP1 no CPT: qHTS for Inhibitors of human tyrosyl-DNA phosphodiesterase 1 (TDP1): qHTS in cells in absence of CPT. DT40 Tdp1-/- hTDP1 cells, no CPT, ATP luminescence, 48 h. Potency, µM (doses to about 46.2 µM), without a hit: at the top dose activity change, negative = growth inhibition, actives largely listed as inhibitors. 420,000 tested, 15% active; note: nearly all actives have a fitted effect of over 55% in size
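Stably hTDP1-transfected Tdp1-null chicken DT40 cells were treated with library compounds minus camptothecin and grown for at least 48 hr at 37 °C, after which cellular ATP was quantified by luminescence.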
Numbers without * were called inactive; i = inactive; ? = inconclusive; . = no result given; [ ] = dose if it differs, or a comment. Sampled rows, rich in hits. Any-hit rate of the full collection: about 19%. Calls come from the whole dose curve; as a rule, active = well fitted curve in the direction sought with a large enough effect; inconclusive = small, poorly fitted or top-dose-only effect, or another doubt; inactive = no such curve, though single readings can be large; an effect the other way counts as inactive or inconclusive. Unless noted, % is set by controls: 0 for no effect and ±100 for the full control effect; potency is the fitted concentration of half-maximal effect.

SMILES	KB-V1 cytotox	HT1080-NT tox	KB-3-1 cytotox	HT1080 IDH1KD tx	TDP1 cell CPT	DT40 TDP1 no CPT
C[C@@H]1CN([C@H](C)CO)C(=O)CCCn2nncc2CO[C@@H]1CN(C)S(=O)(=O)c1ccccc1	i	-1.8%	i	18.2%	-7.7%	-17.5%
O=[N+]([O-])c1ccc(Cl)c(S(=O)(=O)/N=C(/Sc2ccc(Br)cc2)c2ccccc2)c1	i	.	?	.	6.31µM*	2.82µM*
O=C(NC1CCN(C(=O)Nc2cccc(Cl)c2)CC1)c1ccccc1	i	18.1%	i	8.4%	-20.1%	?
CC(C)(C)c1cc(NCCCn2ccnc2)n2ncc(-c3ccc(Cl)cc3)c2n1	?	10µM*	i	10µM*	?	18.4µM*
CCc1nn(C(CC)C(=O)NCc2cccc(OC)c2OC)c(=O)c2cc3occc3n12 (stereo unspecified)	i	-21.4%	i	-4.8%	20.6µM*	18.4µM*
O=C(NCCNC(=O)c1cc(OCC(F)(F)F)ccc1OCC(F)(F)F)Nc1ccc(Cl)cc1	i	4.4%	i	-2.7%	-18.0%	7.4%
CC(=O)c1c(C)[nH]c(C(=O)CN2C(=O)NC3(CCCCC3C)C2=O)c1C (stereo unspecified)	i	-14.4%	i	-16.1%	-2.2%	6.4%
Cn1c(=O)c2cc(NC(=O)CCc3ccccc3)ccc2n1-c1ccccc1F	i	?	?	7.31µM*	11.6µM*	13µM*
CCc1ccc(/C=C(/C#N)c2nc(-c3ccc(C)cc3)cs2)cc1	?	.	i	.	-17.5%	-13.7%
COCCCNC(=O)c1cc2c(=O)n(C)c3ccccc3c2n1C	16.4µM*	-17.0%	10.3µM*	-26.7%	18.4µM*	?
CCC(=O)NC1=C(Nc2ccc(N)cc2)C(=O)c2ccccc2C1=O	i	-25.2%	i	-27.7%	?	8.2µM*
CCc1ccc(-c2nc(CSCC(=O)N3CCN(c4ccccn4)CC3)c(C)o2)cc1	18.4µM*	2.0%	?	?	23.1µM*	18.4µM*
COc1ccc(NC(=O)CSc2nnc(NC(=O)c3ccco3)s2)cc1	i	2.5%	i	-0.1%	-19.6%	11.7%
CCOC(=O)C1(Cc2ccccc2C)CCCN(C(=O)CSC)C1 (stereo unspecified)	i	-1.3%	i	5.5%	?	?
CCOc1ccc(Br)cc1C1C(C(=O)OC)=C(N)Oc2cc(N(C)C)ccc21 (stereo unspecified)	23.1µM*	11.6µM*	?	14.6µM*	5.17µM*	?
CCCS(=O)(=O)N1CCCC(C(=O)NCCCOC)C1 (stereo unspecified)	i	.	i	.	1.2%	-1.1%
CCOc1ccc(-c2csc(/C(C#N)=C\c3ccc(O)c([N+](=O)[O-])c3)n2)cc1	5.17µM*	14.6µM*	20.6µM*	?	3.66µM*	4.61µM*
COc1ccc(C(=O)Nc2ccc3c4c(cccc24)CC3)cc1	13µM*	-15.5%	i	?	-9.8%	?
O=C(CN1C(=O)C2CCCCN2c2ccc(C(=O)N3CCCC3)cc21)NCc1cccc(Cl)c1 (stereo unspecified)	i	.	i	.	?	5.8µM*
COc1ccc(NC(=O)CSc2nc(N)c3cc4c(nc3n2)CCCC4)cc1	i	-1.6%	i	2.0%	?	14.6µM*
COc1ccc2c(Sc3ccccc3)c(C(=O)N3CCC(C)CC3)[nH]c2c1	i	.	i	.	20.6µM*	?
Cc1ccc(OCCCC(=O)Nc2ccc(Cl)c(S(=O)(=O)N3CCOCC3)c2)cc1	7.31µM*	-19.6%	14.6µM*	-20.8%	?	18.4µM*
COc1ccc(CCNC(=O)CS(=O)(=O)c2cn(CC(=O)N3CCCC3)c3ccccc23)cc1OC	i	0.6%	i	22.0%	-0.1%	-3.5%
COc1cccc(/C=N/NC(=O)c2ccc(=O)[nH]n2)c1O	i	?	i	23.1µM*	23.1µM*	14.6µM*
CC1=C(c2ccc(C)c(C)c2)S(=O)(=O)N=C1N1CCC(C(=O)Nc2ccc(Cl)cc2)CC1	i	.	i	.	16.4µM*	14.6µM*
SMILES	KB-V1 cytotox	HT1080-NT tox	KB-3-1 cytotox	HT1080 IDH1KD tx	TDP1 cell CPT	DT40 TDP1 no CPT
COc1cc(OC)cc(C(=O)N2CCN(Cc3ccc4c(c3)OCO4)CC2)c1	i	-1.3%	i	-1.0%	-12.1%	1.7%
CCCCCCCCNc1nc(Cl)nc(NCc2ccco2)n1	i	11.4%	i	15.9%	-3.0%	-2.2%
COc1cc2c(cc1OC)C(COc1cc(C)cc(C)c1)N(C(C)=O)CC2 (stereo unspecified)	i	1.4%	i	-27.0%	?	?
Cc1cc(Cl)cc(Cl)c1OCCCCN(C)C	i	-22.0%	i	?	?	18.4µM*
Cc1ccc(S(=O)(=O)N=S(CC2CC2(Cl)Cl)CC2CC2(Cl)Cl)cc1 (stereo unspecified)	i	-11.2%	?	-11.9%	23.1µM*	25.9µM*
COC(=O)N(C)C[C@@H]1OCc2cnnn2CCCC(=O)N([C@H](C)CO)C[C@@H]1C	i	3.2%	i	16.3%	-1.3%	-2.8%
O=C(NCc1cccnc1)c1ccc(S(=O)(=O)N2CCCCCC2)cc1	?	0.8%	i	-18.3%	-15.1%	?
COc1ccc(CNC(=O)CCc2cn(C)c3ccccc23)cc1	.	.	.	.	-27.1%	-21.1%
Cc1cccc(C)c1NCc1nnc(SCC(=O)Nc2nc(-c3ccccc3)cs2)n1-c1ccccc1	?	-2.3%	?	1.2%	2.06µM*	2.31µM*
CCOCCn1ccc2c(OCC(=O)Nc3ccc(OC)cc3OC)cccc2c1=O	i	-3.1%	i	-7.0%	-22.9%	?
NNc1ccc2c(C(F)(F)F)cc(C(F)(F)F)nc2n1	i	0.5%	?	2.4%	?	?
COc1ccc(CNc2nn3c(-c4cccc(C(=O)N(C)C)c4)cnc3s2)cc1	i	13.2%	i	1.9%	23.1µM*	18.4µM*
COc1cc(OC)cc(N2C(=O)CSCC2=O)c1	i	0.6%	i	9.2%	1.8%	-2.7%
Cc1cc([N+](=O)[O-])ccc1NC(=O)/C=C/c1cccs1	8.2µM*	3.0%	?	7.7%	-3.9%	?
COc1ccc(NC(=O)C2CCN(S(=O)(=O)c3ccc4c(c3)CCCC(=O)N4)CC2)cc1OC	i	.	i	.	.	.
COc1cccc(C(NC(C)=O)c2nc(-c3ccc(C)c(C)c3)cs2)c1 (stereo unspecified)	i	5.0%	i	2.8%	?	?
